What was measured:
Experiment in all cases: growth inhibition (% activity, log2 RLU normalised to DMSO / staurosporine); higher = more growth inhibition
Details in all cases: 33 µM
DIPGX29 = tested on: DIPGX29 (H3.3 K27M diffuse intrinsic pontine glioma line)
In short: (§1)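 For each approved drug, the growth-inhibition value is the replicate median of per-plate normalised CellTiter-Glo data. Luminescence was log2-transformed and expressed as % activity between solvent and positive control wells. Drugs were applied in triplicate at a single final concentration of about 33 μM for 7 days at 37 °C, 5% CO2 to pHGG cell lines and H9-derived neural stem cells.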

DIPGX37 = tested on: DIPGX37 (H3.3 K27M diffuse intrinsic pontine glioma line)
In short: as §1

DIPGX7 = tested on: DIPGX7 (H3.3 K27M diffuse intrinsic pontine glioma line)
In short: as §1

DIPGX9 = tested on: DIPGX9 (diffuse intrinsic pontine glioma line)
In short: as §1

HGGX39 = tested on: HGGX39 (paediatric high-grade glioma line)
In short: as §1

HGGX6 = tested on: HGGX6 (H3.3 G34R paediatric high-grade glioma line)
In short: as §1

HNSC = tested on: HNSC
In short: as §1

SUDIPGIV = tested on: SUDIPGIV (diffuse intrinsic pontine glioma line)
In short: as §1

SUDIPGVI = tested on: SUDIPGVI (diffuse intrinsic pontine glioma line)
In short: as §1

SUDIPGXIII = tested on: SUDIPGXIII (diffuse intrinsic pontine glioma line)
In short: as §1

| SMILES | growth inhibition (DIPGX29) [%] | growth inhibition (DIPGX37) [%] | growth inhibition (DIPGX7) [%] | growth inhibition (DIPGX9) [%] | growth inhibition (HGGX39) [%] | growth inhibition (HGGX6) [%] | growth inhibition (HNSC) [%] | growth inhibition (SUDIPGIV) [%] | growth inhibition (SUDIPGVI) [%] | growth inhibition (SUDIPGXIII) [%] |
| --- | --- | --- | --- | --- | --- | --- | --- | --- | --- | --- |
| Nc1ncn([C@H]2C[C@H](O)[C@@H](CO)O2)c(=O)n1 | 2.35 | 0.227 | 3.51 | 4.93 | 4.99 | 3.19 | 27.6 | 5.46 | 2.19 | 1.68 |
| CCOC(=O)[C@H](CCc1ccccc1)N[C@H]1CS[C@H](c2cccs2)CN(CC(=O)O)C1=O | -2.15 | 0.457 | 0.303 | -0.286 | 0.0238 | 0.0397 | 1.94 | -0.624 | -2.82 | 0.0387 |
| Cc1ncc(CO)c(CO)c1O | 0.532 | 1.29 | 0.82 | 0.826 | -0.552 | 2.21 | 1.1 | 0.59 | 0.153 | -0.917 |
| CNCC[C@@H](Oc1ccccc1C)c1ccccc1 | 1.02 | 2.33 | 2.36 | 0.537 | 2.58 | -1.18 | 8.5 | 3.36 | 4.57 | 1.41 |
| CN(C)CCC(c1ccc(Cl)cc1)c1ccccn1 (racemic) | 1.65 | 2.71 | 2.71 | 1.38 | 3.68 | 0.339 | 4.41 | 1.92 | 4.15 | -0.538 |
| Nc1nc(NC2CC2)c2ncn([C@H]3C=C[C@@H](CO)C3)c2n1 | 1.7 | 3.27 | 1.17 | 1.56 | 3.46 | 3.46 | 0.755 | 2.42 | 3.29 | 0.173 |
| OCCN(CCO)c1nc(N2CCCCC2)c2nc(N(CCO)CCO)nc(N3CCCCC3)c2n1 | -2.31 | -0.429 | -1.26 | -0.332 | 2.38 | 1.04 | -0.178 | -1.52 | -2.93 | 1.36 |
| O=S(=O)(O)Oc1ccc(C(c2ccc(OS(=O)(=O)O)cc2)c2ccccn2)cc1 | -1.54 | -1.27 | -2.88 | -1.22 | -0.859 | -1.53 | -1.57 | -2.15 | -2.91 | 0.476 |
| C=CC[N+]1([C@H]2C[C@H]3[C@@H]4CC[C@H]5C[C@H](O)[C@@H](N6CCOCC6)C[C@]5(C)[C@H]4CC[C@]3(C)[C@H]2OC(C)=O)CCCC1 | -0.303 | -0.692 | 1.36 | 0.151 | 4.24 | 1.87 | 2.05 | -0.149 | 0.535 | 1.02 |
| CC1(C)Cc2c(-c3ccccc3)c(-c3ccc(Cl)cc3)c(CC(=O)O)n2C1 | 1.89 | 3.9 | 3.38 | 1.48 | 2.51 | -0.994 | 8.73 | 1.41 | 1.99 | 1.12 |
| Nc1nc(O)c2ncn(CCC(CO)CO)c2n1 | -0.633 | 1.72 | 0.291 | -0.106 | 0.105 | -0.242 | 0.639 | 0.184 | 1.56 | 0.273 |
| NC(=O)c1cn(Cc2c(F)cccc2F)nn1 | -1.15 | -0.27 | -2 | -1.13 | -1.24 | -1.04 | -2.69 | -1.85 | -0.117 | 0.834 |
| O=C1O[C@H]([C@@H](O)CO)C(O)=C1O | -0.099 | 2.39 | 0.0255 | -1.21 | 1.99 | -2.25 | 2.06 | 0.144 | -0.209 | -0.259 |
| O=C(Nc1cccc2c(=O)cc(-c3nnn[nH]3)oc12)c1ccc(OCCCCc2ccccc2)cc1 | 2.7 | 2.86 | 2.31 | 0.614 | 2.23 | -2.27 | 52.4 | 2.11 | 1.62 | 2.22 |
| CC1(C)S[C@@H]2[C@H](NC(=O)[C@H](NC(=O)N3CCN(S(C)(=O)=O)C3=O)c3ccccc3)C(=O)N2[C@H]1C(=O)O | -1.26 | 0.368 | -0.979 | -1.9 | -0.656 | -0.1 | -2.17 | 0.286 | -2.19 | 2.64 |
| CN1CCC[C@H]1c1cccnc1 | 0.174 | 0.939 | -1.09 | -1.61 | 2.08 | 0.579 | -0.787 | -0.338 | -0.198 | 1.09 |
| Cc1cccc(C)c1NC(=O)C1CCCCN1C (stereo not given) | 0.788 | 0.607 | -0.12 | 0.0719 | 1.51 | 1.22 | -1.45 | -0.501 | 1.09 | 1.48 |
| CC(C)OC(=O)C(C)(C)Oc1ccc(C(=O)c2ccc(Cl)cc2)cc1 | 3.79 | 2.12 | 2.17 | 2.82 | 2.79 | -3.05 | 54.6 | 1.24 | 2.08 | 0.0771 |
| OC(CNCC(O)C1CCc2cc(F)ccc2O1)C1CCc2cc(F)ccc2O1 (stereo not given) | 4.79 | 3.01 | 2.85 | 4 | 4.24 | 6.9 | 2.72 | 2.21 | -0.86 | 2.62 |
| CC(=O)N1CCN(c2ccc(OCC3COC(Cn4ccnc4)(c4ccc(Cl)cc4Cl)O3)cc2)CC1 (stereo not given) | 5.63 | 1.48 | 11.2 | 4.81 | 13.3 | 9.98 | 7.8 | 13.7 | 7 | 12 |
| Cc1cc(C(C)(C)C)cc(C)c1CC1=NCCN1 | -3.84 | -1.44 | -1.4 | -2.83 | -0.405 | -4.11 | 2.45 | 0.0122 | -2.26 | -0.432 |
| CCOc1ccc(NC(C)=O)cc1 | 1.41 | 1.55 | 3.09 | 2.76 | 2.76 | -0.142 | 47.6 | 2.49 | -4.96 | 1.58 |
